mHTT-CaM PPI inh – mutant huntingtin-calmodulin interaction inhibitors – biochemical, AlphaScreen, primary screen | P42858 | AlphaScreen His-mHTT/GST-CaM binding, luminescence | inhibition, % at 15 µM | hit rate 3.6% among 190,000 | AID 1671202, 2021;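 note: 0% = both proteins with DMSO and 100% = one protein alone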
Pf apPOL block – Pf-apPOL inhibitors, biochemical, fluorescence. hit rate 0.25% among 210,000. Recombinant Pf-apPOL, molecular beacon fluorescence, 1.5 h. inhibition, % at 10 µM. Plasmodium falciparum apicoplast DNA polymerase (apPOL)
The depositor's hits bear a star; i = inactive; nt = no result given; ! = not active in a repeat. The entries come from a sample that favours hits as a whole. Cut-off read from the data, not from the text of the source: active = inhibition above about 50%; inactive = the rest.

SMILES	mHTT-CaM PPI inh	Pf apPOL block
CCN(CC)CCC(c1ccc(N(C)C)cc1)c1c(OC)cc(OC)c2c1OC(=O)CC2c1ccc(OC)cc1 (centres undefined)	98*	-9
N#CC(=CNc1ccccn1)C(=O)C1CC1	nt	2
CCCN(CCC)S(=O)(=O)c1ccc(C(=O)Nc2nc(-c3ccccn3)cs2)cc1	88*	-7
O=C(Nc1ccc(F)cc1)N1CCC2(CC1)Nc1cc(F)ccc1-n1cccc12	48	0
CC(=O)Nc1ccc(S(=O)(=O)Nc2cccc(C)c2)cc1	0	-2
Cc1noc(C)c1CC(=O)N1CCCC2(C1)Nc1ccccc1NC2=NC(C)(C)C (centres undefined)	34	-2
CC(C)C(=O)N1N=C(c2ccc([N+](=O)[O-])cc2)CC1(O)C(F)(F)F (centres undefined)	0	-3
CSc1ccc(/C=C2\C(=O)ON=C2c2ccccc2)cc1	6	-15
CCN1CCN(CCCNC(=O)CC(C(=O)N2CCc3ccccc32)n2ccnc2)CC1 (centres undefined)	-2	-8
COc1cc(O)c2c(c1)oc(=O)c1c3cc(O)c(O)cc3oc21	nt	51*
COc1ccc(N2C(=O)CN(c3ccccc3)C(=O)C2c2cccnc2)cc1 (centres undefined)	8	-2
O=[N+]([O-])c1cc([N+](=O)[O-])c2cnn(CN3CCCOC3)c2c1	17	-2
CCCCCCSc1nnc(-c2ccco2)c(-c2ccco2)n1	90*	4
CCCCN1C(=O)C(CC(=O)NCC(C)C)Sc2ncccc21 (centres undefined)	-11	-5
O=C(NCCCn1ccnc1)Nc1cccc(Cl)c1	89*	0
Cc1cc(C)nc(NC(=O)NC2CCCCC2)c1	-3	2
O=C(Cc1ccc(F)cc1)N1CCC(c2cnn(-c3ccc(F)cc3)c2)CC1	0	2
CCCCC1C(=O)N(c2ccccc2)N(c2ccccc2)C1=O	nt	5
O=Cc1cc(OCc2ccccc2)ccc1O	76*	-3
O=C(NCc1ccc(F)cc1)c1cncc(-c2cc3ccccc3s2)c1	-2	-1
CCn1cc(CN2CCCC2c2cc(C(C)C)no2)c2cc(OC)ccc21 (centres undefined)	39	4
Nc1ccnc(=O)[nH]1	nt	105*
Cc1ccc2cc(CCNC(=O)C34CC5CC(CC(C5)C3)C4)c(=O)[nH]c2c1	-4	-4
O=C1C(=Cc2ccccc2)Oc2c1ccc1c2CN(Cc2cccnc2)CO1	41	-26
CCOC(=O)C(N=Nc1ccccc1)=C(C)O	nt	-8
SMILES	mHTT-CaM PPI inh	Pf apPOL block
COc1ccc(-c2cc(-c3ccc(F)cc3)c(C#N)c(N)n2)cc1	-11	23
CCCCC(=O)N1CCn2c(nnc2C(C)C)C1	0	-6
Cc1ccc(C)c2sc(N(CC3CCCO3)C(=O)c3ccc(Br)o3)nc12 (centres undefined)	-13	6
Cc1ccsc1C1CC(c2ccc(Cl)cc2)Nc2ncnn21 (centres undefined)	14	-5
CCCCNS(=O)(=O)c1cnn(-c2ccccc2)c1Cl	-9	8
CCc1ccc(CNC(=O)c2ccc3[nH]c4c(c3c2)CN(C(C)=O)CC4)cc1	41	-13
O=C(CN1C(=O)c2ccccc2C1=O)Nc1nc(-c2ccccc2)cs1	1	-66
Cc1ccccc1CNC(=O)CN1CCc2ccccc2C1C(=O)N1CCC(C)CC1 (centres undefined)	37	-6
COc1ccc(C(NC(C)=O)c2cc(Cl)c3cccnc3c2O)cc1OC (centres undefined)	100*!	4
O=C(c1ccc(C(F)(F)F)cc1)N1CCC(=O)N([C@H](COCc2ccc(C(F)(F)F)cc2)Cc2ccccc2)CC1	99*	-1
CCC[C@H]1[C@@H](OC(=O)N2CCOCC2)CC[C@@]23CCCN2C(=O)CCC[C@@H]13	-12	-4
COc1ccc(C)cc1NS(=O)(=O)c1cccc2cccnc12	-3	-1
CCc1ccc(C2N(c3cccc(Cl)c3)C(=O)C3CCCN32)cc1 (centres undefined)	-14	-2
O=c1cc2oc3cc(O)c(O)cc3c(-c3ccccc3O)c-2cc1O	85*	i
CCN1CCC2(CC1)N=C(c1ccccc1O)CC(c1ccccc1O)N2 (centres undefined)	35	-3
CCOc1ccc(/C=C2\C(=O)NN(c3cccc(Br)c3)C2=O)cc1OCC	5	-2
CC1=NOC(=O)/C1=C/c1ccccc1OCc1cccc(Cl)c1	55*	-2
NS(=O)(=O)c1ccc2c(c1)C1C=CCC1C(C(=O)O)N2 (centres undefined)	40	-1
O=C(NCc1ccc(F)cc1)N1CCC2(CC1)Nc1cc(F)ccc1-n1cccc12	59*	2
Cn1cnnc1-c1cccc(NC(=O)/C=C/c2ccc(F)cc2)c1	-5	-1
Cc1sc2ccn(C)c(=O)c2c1C(=O)N1CCN(c2ccc(Cl)cc2)CC1	70*	-6
Cc1ccc(CN2C(=O)C(=O)c3cc(S(=O)(=O)N4CCOCC4)ccc32)cc1	89*	37
CC1(C)Cc2c(sc3nc(SCc4ccc5c(c4)OCO5)nc(N)c23)CO1	9	4
c1ccc(Cn2cnnc2C2CCCN(Cc3ccncc3)C2)cc1 (centres undefined)	-4	-5
Cc1nc2c(C(=O)NCc3ccc(F)cc3)cnn2c(C)c1Cc1ccccc1	19	-7
SMILES	mHTT-CaM PPI inh	Pf apPOL block
CC(C)c1ccc(CNC(=O)c2nc3cccnc3n(C)c2=O)cc1	62*	0
CC1=NOC(=O)/C1=C/c1ccc(N2CCOCC2)cc1	16	5
COc1ccccc1-c1cn[nH]c1-c1ccc(OCC=C(C)C)cc1O	68*	-3
O=C(C1CCN(c2nnc(-c3ccccc3)o2)CC1)N1CCC2(CC1)OCCO2	2	-1
COc1ccc(N=c2scc(-c3ccc(OC)cc3)n2CCN2CCOCC2)cc1	36	3
O=C(Nc1nc2c(s1)CCCC2)c1ccc([N+](=O)[O-])o1	18	64*
COc1c(S(=O)(=O)n2nnc3ccccc32)ccc(Cl)c1Cl	87*!	-7
COc1ccc(N2CCC(C(=O)N(C)Cc3ccccc3)C2=O)cc1 (centres undefined)	-5	-5
COc1cc(OC)c(C2C(C(=O)Nc3cccnc3)=C(C)Nc3ncnn32)cc1OC (centres undefined)	-2	-3
COc1cccc(C2N(c3ccc(Cl)c(Cl)c3)C(=O)C3CCCN32)c1OC (centres undefined)	100*	-4
COc1ccc(NC(=O)CSC2=NC(=O)CC(C)=N2)cc1	-1	76*
CCOc1ccc(NC(=O)C2CC(=O)N(CCc3c[nH]c4ccc(Cl)cc34)C2)cc1 (centres undefined)	99*	2

Screens from PubChem.
